Results on seven molecules are retold here after PubChem BioAssay.

Experiment [1] in a line: growth inhibition of DIPG glioma cells, dose response, cell-based, SU-DIPG-XIII, MIPE4.0, CellTiter-Glo, qHTS (AID 1347061; cut-off not given, nearly all actives have AC50 up to about 37 µM;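 further: cells exposed to compound for 48 hours before readout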). The note with it: SU-DIPG-XIII viability, CellTiter-Glo ATP luminescence. A general note: Cellular ATP, detected with luciferase, serves as a proxy for viable cell number.
The nature of experiment [2]: SU-DIPG-VI glioma cell viability, MIPE4.0 library, CellTiter-Glo luminescence, qHTS (AID 1347066; cut-off not given, nearly all actives have AC50 up to about 30 µM;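 further: cells exposed to compound for 48 hours before readout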). Particulars: CellTiter-Glo ATP luminescence.
Experiment [3] in a line: growth inhibition of DIPG glioma cells, dose response, cell-based, JHH-DIPG-1, MIPE4.0, CellTiter-Glo, qHTS (AID 1347062; cut-off not given, nearly all actives have AC50 up to about 27 µM;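 on AC50: cells exposed to compound for two days before readout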). The note with it: JHH-DIPG-1 viability, CellTiter-Glo ATP luminescence.
Experiment [4] can be described thus: growth inhibition of DIPG glioma cells, dose response, cell-based, SU-DIPG-IV, MIPE4.0, CellTiter-Glo, qHTS (AID 1347063; cut-off not given, nearly all actives have AC50 up to about 30 µM;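 further: compound exposure lasted 48 hours before the viability readout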). The note with it: SU-DIPG-IV viability, CellTiter-Glo ATP luminescence.
A short description of experiment [5]: growth inhibition of DIPG glioma cells, dose response, cell-based, SU-DIPG-XIII, MIPE5.0, CellTiter-Glo, qHTS (AID 1347064; cut-off not given, nearly all actives have AC50 up to about 23 µM;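 further: cells exposed to compound for 48 hours before the viability read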). The note with it: SU-DIPG-XIII viability, CellTiter-Glo ATP luminescence.
Experiment [6] can be described thus: viability loss in pontine glioma line – cell-based, SU-DIPG-XXV, MIPE5.0, CellTiter-Glo, qHTS, dose response (AID 1347065; cut-off not given, nearly all actives have AC50 up to about 26 µM;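 further: cells exposed to compound for 48 hours before ATP readout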). Particulars: CellTiter-Glo ATP luminescence.
A short description of experiment [7]: JHH-DIPG-1 glioma cell viability, MIPE5.0 library, CellTiter-Glo luminescence, qHTS (AID 1347067; cut-off not given, nearly all actives have AC50 up to about 26 µM;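 further: cells exposed to compound for 48 hours before readout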). The note with it: JHH-DIPG-1 glioma viability, CellTiter-Glo ATP luminescence.
Experiment [8] can be described thus: SU-DIPG-XXV glioma cell viability, MIPE5.0 library, qHTS (AID 1347068; cut-off not given, nearly all actives have IC50 up to about 30 µM;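 on IC50: cells exposed to compound for 48 hours before viability readout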). On the technique in general: qHTS replaces the single test concentration by a dilution series.
Experiment [9] is described as follows: sensitizers of A549 cells to miR-34 induction, primary screen, imaging, A549 dox-inducible miR-34, nuclei and caspase counts (AID 1347080;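 active means compounds whose cell count with miR-34 switched on is under 0.7 times the count with it off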). The note with it: A549 miR-34 inducible, Hoechst nuclei count, 48 h.
Experiment [10] can be described thus: modifiers of HSF1 nuclear foci, imaging, Selleck Cancer Library (AID 1347162; in the data active means plate-normalised HSF1 focus index below about 0.46). Particulars: human cells, at 10 µM; SSMD: measured here: HSF1 foci SSMD mean; cell count: measured here: cell number; plate-normalised HSF1 focus index: stronger effect = lower value.
Experiment [11] can be described thus: survival rescue of mitochondrial mutant cells in low glucose, primary screen, MELAS cybrids, Rieske KO mouse fibroblasts, CellTiter-Glo (AID 1508586;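 active means mean z-score across replicates of 1.96 or higher in either the MELAS or the Rieske mutant cell line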;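 further: z relative to plate mean and SD of compound and empty wells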).
Experiment [12] is described as follows: ovarian cancer cell viability with rucaparib, profiling panel, oncology-focused library, rucaparib conditional (AID 1508598). The note with it: patient-derived ovarian cancer cells, CellTiter-Glo viability, 144 h, stronger effect = lower value.

Inconclusive results are not listed. The source made the active and inactive calls.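 How the source made its calls, unless noted: active means normalized viability below 100% at a tested concentration; inactive means the rest.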

Consider `Cc1cccc2c1CC[C@H](CN1CCC(c3c(Cl)cccc3Cl)CC1)C[C@@H]2O`, for which the call in [1] and in [2] was inactive.
With `CC(=O)C1=C(O)C=C2Oc3c(C(C)=O)c(O)c(C)c(O)c3C2(C)C1=O` (stereo unspecified), the result in [1] and in [2] was inactive.
As for `c1cc(N[C@@H]2CCNC2)nc(-c2cnc3ccc(-c4cn[nH]c4)cn23)c1`, the half-maximal activity concentration (AC50) is 11.8 µM (active) in experiment [3]; 14.8 µM (active) in experiment [4]; 14.8 µM (active) in experiment [5]; 16.6 µM (active) in [6]; 18.7 µM (active) in experiment [2]; 16.6 µM (active) in experiment [7]. In addition, in experiment [8], the IC50 was 11.8 µM (active).
For `C[C@@H](O)[C@H]1C(=O)N2C(C(=O)OCOC(=O)C(C)(C)C)=C(SC3CN(C4=NCCS4)C3)[C@H](C)[C@H]12`, the molecule was called inactive in experiment [1] and in experiment [2].
With `Cc1ccccc1C(C(=O)NC1CCCC1)N(C(=O)Cn1cnc2ccccc21)c1cccc(F)c1` (stereo unspecified), the call in experiment [3] and in experiment [4] was inactive.
As to `Cn1cc(-c2ccncc2)c(-c2ccc(OCc3ccc4ccccc4n3)cc2)n1`, the molecule was classed as inactive in experiment [3], in [4], in experiment [2] and in [8]. Further, the AC50 in [6] was 23.5 µM (active).
Turning to `Nc1nccc(Oc2ccc(NC(=O)c3c[nH]cc(-c4ccc(F)cc4)c3=O)cc2F)c1Cl`, the AC50 in [3] is 18.7 µM (active); in [4], 16.6 µM (active); in experiment [5] it was 14.8 µM (active); in experiment [2], 26.4 µM (active). In experiment [8], the IC50 was 23.5 µM (active). Also, the fold change in experiment [9] (stronger effect = lower value, cell number ratio, induced over uninduced) is 0.93 (inactive); in experiment [9] (measured here: relative caspase fold change +Dox/-Dox), 0.882. For the same molecule, the cell count came out at 7750 in [9] (measured here: total cells with miR-34 induction, stronger effect = lower value); 8330 in experiment [9] (measured here: total cells without miR-34 induction); 7240 in [10]. Further, the SSMD in experiment [10] is -0.396. For the same molecule, the plate-normalised HSF1 focus index in [10] was 0.991 (inactive). Further, the z-score is -0.165 (inactive) in [11] (MELAS cybrid survival, CellTiter-Glo 48 h, stronger effect = higher value) and 0.168 in experiment [11] (Rieske KO mouse fibroblast survival, CellTiter-Glo 72 h). Besides, the viability is 110% (inactive) in experiment [12] (at 0.000305 µM, OCI-C5x cells, with rucaparib 10 µM, 100% = cells with rucaparib alone); 130% (inactive) in experiment [12] (at 0.000305 µM, OCI-C5x cells, without rucaparib); 100% (inactive) in [12] (at 0.000305 µM, OCI-P5x cells, with rucaparib 20 µM, 100% = cells with rucaparib alone); 117% (inactive) in experiment [12] (at 0.000305 µM, OCI-P5x cells, without rucaparib); 108% (inactive) in experiment [12] (at 0.00122 µM, OCI-C5x cells, with rucaparib 10 µM, 100% = cells with rucaparib alone); 127% (inactive) in [12] (at 0.00122 µM, OCI-C5x cells, without rucaparib). Further, the viability in experiment [12] (at 0.00122 µM, OCI-P5x cells, with rucaparib 20 µM, 100% = cells with rucaparib alone) was 101% (inactive); in experiment [12] (at 0.00122 µM, OCI-P5x cells, without rucaparib), 114% (inactive); in experiment [12] (at 0.00488 µM, OCI-C5x cells, with rucaparib 10 µM, 100% = cells with rucaparib alone), 118% (inactive); in experiment [12] (at 0.00488 µM, OCI-C5x cells, without rucaparib), 134% (inactive); in experiment [12] (at 0.00488 µM, OCI-P5x cells, with rucaparib 20 µM, 100% = cells with rucaparib alone), 106% (inactive); in experiment [12] (at 0.00488 µM, OCI-P5x cells, without rucaparib) it was 111% (inactive). The viability is 117% (inactive) in experiment [12] (at 0.0195 µM, OCI-C5x cells, with rucaparib 10 µM, 100% = cells with rucaparib alone); 140% (inactive) in experiment [12] (at 0.0195 µM, OCI-C5x cells, without rucaparib); 98.3% (active) in experiment [12] (at 0.0195 µM, OCI-P5x cells, with rucaparib 20 µM, 100% = cells with rucaparib alone); 107% (inactive) in [12] (at 0.0195 µM, OCI-P5x cells, without rucaparib); 104% (inactive) in experiment [12] (at 0.0781 µM, OCI-C5x cells, with rucaparib 10 µM, 100% = cells with rucaparib alone); 122% (inactive) in experiment [12] (at 0.0781 µM, OCI-C5x cells, without rucaparib). Besides, the viability in experiment [12] (at 0.0781 µM, OCI-P5x cells, with rucaparib 20 µM, 100% = cells with rucaparib alone) is 106% (inactive); in experiment [12] (at 0.0781 µM, OCI-P5x cells, without rucaparib), 98.3% (active); in [12] (at 0.313 µM, OCI-C5x cells, with rucaparib 10 µM, 100% = cells with rucaparib alone) it was 133% (inactive); in experiment [12] (at 0.313 µM, OCI-C5x cells, without rucaparib), 122% (inactive); in [12] (at 0.313 µM, OCI-P5x cells, with rucaparib 20 µM, 100% = cells with rucaparib alone) it was 102% (inactive); in experiment [12] (at 0.313 µM, OCI-P5x cells, without rucaparib), 99.4% (active). The viability is 132% (inactive) in [12] (at 1.25 µM, OCI-C5x cells, with rucaparib 10 µM, 100% = cells with rucaparib alone); 123% (inactive) in [12] (at 1.25 µM, OCI-C5x cells, without rucaparib); 99.9% (active) in experiment [12] (at 1.25 µM, OCI-P5x cells, with rucaparib 20 µM, 100% = cells with rucaparib alone); 101% (inactive) in [12] (at 1.25 µM, OCI-P5x cells, without rucaparib); 149% (inactive) in experiment [12] (at 5 µM, OCI-C5x cells, with rucaparib 10 µM, 100% = cells with rucaparib alone); 139% (inactive) in [12] (at 5 µM, OCI-C5x cells, without rucaparib). For the same molecule, the viability in experiment [12] (at 5 µM, OCI-P5x cells, with rucaparib 20 µM, 100% = cells with rucaparib alone) was 59% (active); in [12] (at 5 µM, OCI-P5x cells, without rucaparib), 89.1% (active).

Broadly, the AC50 is the midpoint of the concentration-response curve, whichever way the signal moves. As a reminder, the IC50 is the concentration at which inhibition is half-maximal. A word on the viability: it is a read-out of living cells in per cent, often relative to untreated cells.
